# Reference: PubChem BioAssay (EPA / NIEHS)
# The source made the active and inactive calls. How the source made its calls: active means hit-call score of the fitted dose curve at least 0.9, where 1 is the maximum; inactive means score below 0.9.
# Columns and labels:
# Settings in all cases: mRNA level, 48 h; actives raise or lower the signal
# [1] = read-out: Bcl-2 (BAX) gene, BAX (gene 581); experiment: LTEA_HepaRG_BAX: Life Technologies and Expression Analysis (LTEA) Assay for Bcl-2 (BAX) gene using HepaRG (AID 2283470)
# Procedure, shortened: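 Human HepaRG cells treated in duplicate for 48 h across eight concentrations (max 100 uM, 0.5% DMSO); BAX expression measured by qRT-PCR.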
# [2] = read-out: adenosine kinase (ADK) gene, ADK (gene 132); experiment: LTEA_HepaRG_ADK: Life Technologies and Expression Analysis (LTEA) Assay for adenosine kinase (ADK) gene using HepaRG (AID 2283471)
# Procedure, shortened: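 ADK expression quantified by qRT-PCR, normalised to three housekeeping genes, after 48 h exposure of HepaRG cells to eight concentrations (top 100 uM, half-log steps, duplicate, 0.5% DMSO). Up- or down-regulation fitted relative to vehicle.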
# [3] = read-out: Alpha-fetoprotein (AFP) gene, AFP (gene 174); experiment: LTEA_HepaRG_AFP: Life Technologies and Expression Analysis (LTEA) Assay for Alpha-fetoprotein (AFP) gene using HepaRG (AID 2283472)
# Procedure, shortened: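 Measures AFP mRNA change in HepaRG after 48 h chemical exposure (8 half-log concentrations, highest 100 uM, 0.5% DMSO). Fold change relative to DMSO, fitted in both directions.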
# BCL2L11 (gene 10018) = experiment: LTEA_HepaRG_BCL2L11: Life Technologies and Expression Analysis (LTEA) Assay for Bcl-2 (BCL2L11) gene using HepaRG (AID 2283473)
# Procedure, shortened: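 Differentiated human HepaRG cells in serum-free induction medium were exposed in duplicate for 48 h to eight concentrations (top 100 uM, half-log steps, 0.5% DMSO). BCL2L11 mRNA was quantified by TaqMan qRT-PCR, normalized to ACTB/GAPDH/POLR2A, bidirectional fit versus DMSO.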
# [4] = read-out: Apolipoprotein A-V (APOA5) gene, APOA5 (gene 116519); experiment: LTEA_HepaRG_APOA5: Life Technologies and Expression Analysis (LTEA) Assay for Apolipoprotein A-V (APOA5) gene using HepaRG (AID 2283474)
# Procedure, shortened: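 Differentiated human HepaRG cells were exposed in duplicate for 48 h to eight half-log concentrations from 100 uM in 0.5% DMSO. APOA5 mRNA was quantified by TaqMan qRT-PCR, normalized to ACTB, GAPDH and POLR2A, and fitted bidirectionally against DMSO.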
# [5] = read-out: Bcl-2 (BID) gene, BID (gene 637); experiment: LTEA_HepaRG_BID: Life Technologies and Expression Analysis (LTEA) Assay for Bcl-2 (BID) gene using HepaRG (AID 2283476)
# Procedure, shortened: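 Assay used HepaRG hepatic cells treated 48 h in serum-free medium with half-log dilutions from 100 uM. Endpoint: BID mRNA, qRT-PCR, normalized to ACTB/GAPDH/POLR2A.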
# Caspase-3 (Homo sapiens) = Caspase-3 (Homo sapiens) (UniProt P42574); experiment: LTEA_HepaRG_CASP3: Life Technologies and Expression Analysis (LTEA) Assay for cysteine-aspartic acid protease (CASP3) using HepaRG (AID 2283477)
# Chain of Caspase-3 (Homo sapiens) (P42574 whole entry, looked up): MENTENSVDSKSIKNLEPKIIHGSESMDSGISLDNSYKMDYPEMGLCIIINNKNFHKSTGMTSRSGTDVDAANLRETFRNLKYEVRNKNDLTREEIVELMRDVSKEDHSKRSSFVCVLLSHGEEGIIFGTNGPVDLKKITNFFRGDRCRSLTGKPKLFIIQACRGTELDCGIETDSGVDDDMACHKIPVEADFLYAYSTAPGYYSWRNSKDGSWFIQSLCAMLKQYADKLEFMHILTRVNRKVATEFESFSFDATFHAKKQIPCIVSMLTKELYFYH
# Procedure, shortened: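 Differentiated human HepaRG cells in serum-free induction medium were exposed 48 h to 8-point half-log concentrations from 100 uM (0.5% DMSO vehicle). CASP3 mRNA was measured by qRT-PCR, normalised to ACTB, GAPDH and POLR2A, with bidirectional fitting against DMSO.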
# [6] = read-out: Cytochrome P450 (CYP24A1), CYP24A1 (gene 1591); experiment: LTEA_HepaRG_CYP24A1: Life Technologies and Expression Analysis (LTEA) Assay for Cytochrome P450 (CYP24A1) using HepaRG (AID 2283478)
# Procedure, shortened: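 Differentiated HepaRG cells, pre-cultured 48 h, were exposed in duplicate for 48 h in serum-free induction medium to 8 half-log concentrations (top 100 uM, 0.5% DMSO). CYP24A1 mRNA was quantified by TaqMan qRT-PCR, normalized to ACTB/GAPDH/POLR2A, fitted bidirectionally versus DMSO.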
# [7] = read-out: cysteine-aspartic acid protease (CASP8), CASP8 (gene 841); experiment: LTEA_HepaRG_CASP8: Life Technologies and Expression Analysis (LTEA) Assay for cysteine-aspartic acid protease (CASP8) using HepaRG (AID 2283480)
# Procedure, shortened: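 qRT-PCR readout of CASP8 mRNA, normalized to three housekeeping genes, after 48 h chemical exposure of HepaRG cells; 8-point half-log series, top 100 uM, 0.5% DMSO vehicle. Bidirectional curve fitting against DMSO baseline.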
# [8] = read-out: Cytochrome P450 (CYP2B6), CYP2B6 (gene 1555); experiment: LTEA_HepaRG_CYP2B6: Life Technologies and Expression Analysis (LTEA) Assay for Cytochrome P450 (CYP2B6) using HepaRG (AID 2283481)
# Procedure, shortened: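 Differentiated HepaRG cells, serum-free induction medium, exposed 48 h in duplicate to 8-point half-log concentrations from 100 uM in 0.5% DMSO. CYP2B6 mRNA by qRT-PCR, normalized to ACTB, GAPDH, POLR2A; bidirectional fit versus DMSO.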
# [9] = read-out: Cytochrome P450 2C19 (Homo sapiens) (UniProt P33261); experiment: LTEA_HepaRG_CYP2C19: Life Technologies and Expression Analysis (LTEA) Assay for CYP2C19 using HepaRG (AID 2283482)
# Procedure, shortened: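 Differentiated human HepaRG cells were exposed for 48 h in serum-free induction medium to 8 concentrations (top 100 uM, half-log steps, 0.5% DMSO). CYP2C19 mRNA was measured by qRT-PCR, normalized to ACTB/GAPDH/POLR2A, and fitted bidirectionally against DMSO.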
# CYP2E1 (gene 1571) = experiment: LTEA_HepaRG_CYP2E1: Life Technologies and Expression Analysis (LTEA) Assay for CYP2E1 using HepaRG (AID 2283485)
# Procedure, shortened: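 Assay uses 48 h exposure of HepaRG hepatic cells, eight concentrations to 100 uM. Expression of CYP2E1 is quantified by TaqMan qRT-PCR with ACTB, GAPDH and POLR2A normalization; curves fitted in both directions relative to vehicle.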
# CYP4A11 (gene 1579) = experiment: LTEA_HepaRG_CYP4A11: Life Technologies and Expression Analysis (LTEA) Assay for CYP4A11 using HepaRG (AID 2283486)
# Procedure, shortened: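 Differentiated HepaRG cells, serum-free induction medium, exposed 48 h in duplicate to 8-point half-log series from 100 uM in 0.5% DMSO. CYP4A11 mRNA measured by qRT-PCR, normalized to ACTB, GAPDH, POLR2A; bidirectional fit versus DMSO.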
# [10] = read-out: Cytochrome P450 3A4 (Homo sapiens) (UniProt P08684); experiment: LTEA_HepaRG_CYP3A4: Life Technologies and Expression Analysis (LTEA) Assay for CYP3A4 using HepaRG (AID 2283487)
# Procedure, shortened: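 Differentiated HepaRG cells, plated 48 h, then dosed 48 h in serum-free induction medium with 0.5% DMSO, 8 half-log concentrations up to 100 uM, duplicate. CYP3A4 mRNA by qRT-PCR, normalized to ACTB/GAPDH/POLR2A; bidirectional fit versus DMSO.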
# [11] = read-out: Pro-epidermal growth factor (Homo sapiens) (UniProt P01133); experiment: LTEA_HepaRG_EGF: Life Technologies and Expression Analysis (LTEA) Assay for Epidermal growth factor (EGF) using HepaRG (AID 2283489)
# Procedure, shortened: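 Differentiated human HepaRG cells, plated 48 h then switched to serum-free induction medium, were exposed for 48 h to test chemicals (8-point half-log series, top 100 uM, 0.5% DMSO). EGF mRNA was quantified by qRT-PCR, normalized to ACTB, GAPDH, POLR2A.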
# [12] = read-out: Early growth response protein 1 (EGR1) transcription factor, EGR1 (gene 1958); experiment: LTEA_HepaRG_EGR1: Life Technologies and Expression Analysis (LTEA) Assay for Early growth response protein 1 (EGR1) transcription factor using HepaRG (AID 2283490)
# Procedure, shortened: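 HepaRG, 48 h exposure, 8-pt half-log series from 100 uM, 0.5% DMSO vehicle; EGR1 transcript by TaqMan qRT-PCR (Fluidigm array), housekeeping-normalized; bidirectional fit relative to DMSO baseline.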
# [13] = read-out: Ezrin (EZR), EZR (gene 7430); experiment: LTEA_HepaRG_EZR: Life Technologies and Expression Analysis (LTEA) Assay for Ezrin (EZR) using HepaRG (AID 2283491)
# Procedure, shortened: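 EZR transcript levels came from Fluidigm qRT-PCR and were normalized to three housekeeping genes after 48 h chemical exposure of HepaRG cells. Dosing used an 8-point half-log series with a 100 uM top concentration in 0.5% DMSO, tested in duplicate; both directions were fitted versus vehicle.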
# CYP3A5 (gene 1577) = experiment: LTEA_HepaRG_CYP3A5: Life Technologies and Expression Analysis (LTEA) Assay for CYP3A5 using HepaRG (AID 2283493)
# Procedure, shortened: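 Readout was CYP3A5 mRNA by qRT-PCR. HepaRG cultures were exposed for 48 h in serum-free induction medium to chemicals at up to 100 uM, and responses were fitted in both directions relative to DMSO vehicle.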
# [14] = read-out: Fatty Acid-Binding Protein 1 (FABP1), FABP1 (gene 2168); experiment: LTEA_HepaRG_FABP1: Life Technologies and Expression Analysis (LTEA) Assay for Fatty Acid-Binding Protein 1 (FABP1) using HepaRG (AID 2283494)
# Procedure, shortened: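 qRT-PCR readout of FABP1 transcript (normalized to three housekeeping genes) after 48 h chemical exposure of HepaRG cells; eight concentrations, half-log steps, max 100 uM, 0.5% DMSO vehicle; gain or loss fitted relative to DMSO baseline.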
# CYP2C9 (gene 1559) = experiment: LTEA_HepaRG_CYP2C9: Life Technologies and Expression Analysis (LTEA) Assay for CYP2C9 using HepaRG (AID 2283484)
# Procedure, shortened: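 HepaRG, 48 h dosing, 8-pt half-log series, top 100 uM, 0.5% DMSO vehicle. Read-out: CYP2C9 transcript by TaqMan qRT-PCR, housekeeping-normalized (ACTB/GAPDH/POLR2A). Gain or loss fitted vs DMSO baseline.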
# Chain of Cytochrome P450 2C19 (Homo sapiens) (P33261 whole entry, looked up): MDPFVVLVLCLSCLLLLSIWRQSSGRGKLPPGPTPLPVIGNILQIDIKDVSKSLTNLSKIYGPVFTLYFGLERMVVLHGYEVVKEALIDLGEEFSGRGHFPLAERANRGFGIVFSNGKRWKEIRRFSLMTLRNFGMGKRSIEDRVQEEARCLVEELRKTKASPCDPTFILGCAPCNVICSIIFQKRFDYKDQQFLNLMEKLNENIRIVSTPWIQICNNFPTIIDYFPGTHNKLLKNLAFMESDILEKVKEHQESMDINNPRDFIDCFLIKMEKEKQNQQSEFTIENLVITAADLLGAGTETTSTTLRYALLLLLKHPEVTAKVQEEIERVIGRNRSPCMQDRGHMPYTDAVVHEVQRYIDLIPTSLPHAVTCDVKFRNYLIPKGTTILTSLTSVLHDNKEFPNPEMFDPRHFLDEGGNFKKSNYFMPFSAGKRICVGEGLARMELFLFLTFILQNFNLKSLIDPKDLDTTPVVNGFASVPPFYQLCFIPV
# Chain of Cytochrome P450 3A4 (Homo sapiens) (P08684 whole entry, looked up): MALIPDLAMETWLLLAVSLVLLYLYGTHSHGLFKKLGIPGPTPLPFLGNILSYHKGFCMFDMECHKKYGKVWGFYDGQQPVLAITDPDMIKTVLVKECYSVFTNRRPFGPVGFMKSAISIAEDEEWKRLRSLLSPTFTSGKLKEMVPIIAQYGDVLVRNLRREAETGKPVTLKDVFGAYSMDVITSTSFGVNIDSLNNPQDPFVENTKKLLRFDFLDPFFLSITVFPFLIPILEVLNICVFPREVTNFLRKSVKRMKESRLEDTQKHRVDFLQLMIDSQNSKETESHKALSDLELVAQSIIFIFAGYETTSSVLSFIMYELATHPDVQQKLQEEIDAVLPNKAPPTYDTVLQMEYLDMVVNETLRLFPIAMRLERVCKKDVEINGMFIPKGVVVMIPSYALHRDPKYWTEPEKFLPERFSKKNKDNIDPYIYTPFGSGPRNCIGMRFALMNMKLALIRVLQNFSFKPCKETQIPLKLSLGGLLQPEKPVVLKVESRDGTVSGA
compound,measurement,setting,value
CN(Cc1cnc2nc(N)nc(N)c2n1)c1ccc(C(=O)N[C@@H](CCC(=O)O)C(=O)O)cc1,outcome,[1],inactive
same,outcome,[2],inactive
same,AC50,[3],0.231 µM (active)
same,outcome,BCL2L11 (gene 10018),inactive
same,outcome,[4],inactive
same,outcome,[5],inactive
same,outcome,Caspase-3 (Homo sapiens),inactive
same,outcome,[6],inactive
same,outcome,[7],inactive
same,AC50,[8],0.16 µM (active)
same,outcome,[9],inactive
same,AC50,CYP2E1 (gene 1571),0.222 µM (active)
same,outcome,CYP4A11 (gene 1579),inactive
same,outcome,[10],inactive
same,outcome,[11],inactive
same,AC50,[12],0.121 µM (active)
same,outcome,[13],inactive
same,AC50,CYP3A5 (gene 1577),0.0985 µM (active)
same,AC50,[14],0.322 µM (active)
N=C(N)c1ccc(OCCCCCOc2ccc(C(=N)N)cc2)cc1,AC50,[1],6.28 µM (active)
same,AC50,[2],30.5 µM (active)
same,AC50,[3],7.45 µM (active)
same,AC50,BCL2L11 (gene 10018),3.64 µM (active)
same,AC50,[4],11.4 µM (active)
same,AC50,[5],68.3 µM (active)
same,AC50,Caspase-3 (Homo sapiens),69.8 µM (active)
same,outcome,[6],inactive
same,AC50,[7],30.1 µM (active)
same,AC50,[8],3.74 µM (active)
same,AC50,[9],6.53 µM (active)
same,AC50,CYP2E1 (gene 1571),6.51 µM (active)
same,AC50,CYP4A11 (gene 1579),3.02 µM (active)
same,AC50,[11],22.2 µM (active)
same,AC50,[12],27.1 µM (active)
same,outcome,[13],inactive
same,AC50,[14],4.05 µM (active)
OCC(CO)(CBr)CBr,outcome,[1],inactive
same,outcome,[2],inactive
same,outcome,[3],inactive
same,outcome,BCL2L11 (gene 10018),inactive
same,outcome,[4],inactive
same,outcome,[5],inactive
same,outcome,Caspase-3 (Homo sapiens),inactive
same,outcome,[6],inactive
same,outcome,[7],inactive
same,outcome,[8],inactive
same,outcome,[9],inactive
same,outcome,CYP2C9 (gene 1559),inactive
same,outcome,CYP2E1 (gene 1571),inactive
same,AC50,CYP4A11 (gene 1579),0.411 µM (active)
same,outcome,[10],inactive
same,outcome,[11],inactive
same,outcome,[12],inactive
same,outcome,[13],inactive
same,outcome,CYP3A5 (gene 1577),inactive
same,outcome,[14],inactive
CS(=O)(=O)c1ccc([C@@H](CC2CCCC2)C(=O)Nc2cnccn2)cc1Cl,AC50,[1],41.3 µM (active)
same,outcome,[2],inactive
same,AC50,[3],69.8 µM (active)
same,outcome,BCL2L11 (gene 10018),inactive
same,AC50,[4],71.2 µM (active)
same,outcome,[5],inactive
same,outcome,Caspase-3 (Homo sapiens),inactive
same,outcome,[7],inactive
same,outcome,[11],inactive
same,AC50,[12],83.9 µM (active)
same,outcome,[13],inactive
same,AC50,[14],63.4 µM (active)
